We go through six compounds from PubChem BioAssay (EPA / NIEHS).

Several values for one entry are separate records, joined by “and”; a condition that tells them apart may be missing. Identical values can stand only once. Records with an inconclusive call do not appear. Some structures have more than one record in an assay (separate samples or runs), and their calls can disagree. Activity calls are given as the source filed them. The calls were made as follows, unless noted: active = hit-call score of the fitted dose curve at least 0.9, where 1 is the maximum; inactive = score below 0.9.

A word on the AC50: it is the midpoint of the concentration-response curve, whichever way the signal moves.

Experiment [1] can be described thus: ATG_PXRE_CIS: Attagene CIS-FACTORIAL HepG2 Assay for human Pregnane X Receptor Element (PXRE) (AID 2282957). To be noted: HepG2 Attagene CIS-FACTORIAL PXRE reporter, mRNA; actives raise or lower the signal. Summed up:
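Endogenous transcription factor activity in HepG2 was gauged through induction of reporter mRNA driven by a cis-regulating promoter element, sampled 24 h post-treatment. Activity was fitted in both directions against DMSO negative control.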

A short description of experiment [2]: ATG_PPRE_CIS: Attagene CIS-FACTORIAL HepG2 Assay for human Peroxisome Proliferator-activated Response Element (PPRE) (AID 2282958). To be noted: HepG2 PPRE cis-element reporter, Attagene transcription factor profiling; actives raise or lower the signal. The gist of the method: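 In this cell-based multiplex, a PPRE cis element drives a reporter sequence in transiently transfected HepG2 cells. Following 24 h treatment, labeled cDNA amplicons are sized and quantified by capillary electrophoresis, with DMSO defining baseline.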

The nature of experiment [3]: ATG_RORE_CIS: Attagene CIS-FACTORIAL HepG2 Assay for human RAR-related Orphan Receptor Element (RORE) (AID 2282959). To be noted: HepG2 Attagene cis-factorial RORE reporter, mRNA; actives raise or lower the signal. Summed up: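 Endogenous factor activity at a cis response element is read as reporter transcript levels in HepG2 cells, 24 h post-dose. Transcripts are quantified by RT-PCR with capillary electrophoresis, and data fitted in both directions against DMSO.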

Experiment [4] can be described thus: ATG_Sox_CIS: Attagene CIS-FACTORIAL HepG2 Assay for human SRY-box transcription factor (SOX) (AID 2282960). To be noted: HepG2 Attagene cis-factorial SOX reporter, mRNA; actives raise or lower the signal. Summed up:
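Measures mRNA induction of a SOX1-associated reporter in HepG2 after 24 h dosing. Fluorescently labelled RT-PCR fragments are separated by capillary electrophoresis, and gain or loss relative to DMSO control is fitted.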

Experiment [5] addresses Transcription factor Sp1 (Homo sapiens) (UniProt P08047). Briefly: ATG_Sp1_CIS: Attagene CIS-FACTORIAL HepG2 Assay for human Specificity Protein 1 (Sp1) (AID 2282961). To be noted: HepG2 Sp1 cis-reporter transcription, actives raise or lower the signal. Summed up: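 Cells: HepG2, transiently transfected with cis-regulated multiplexed reporters. Exposure: 24 h. Detection: reporter transcripts amplified, fluorescently labeled, restriction-digested and sized by capillary electrophoresis. Analysis: bidirectional fit relative to DMSO.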

A short description of experiment [6]: ATG_SREBP_CIS: Attagene CIS-FACTORIAL HepG2 Assay for human Sterol Regulatory Element Binding (SREBP) (AID 2282962). To be noted: HepG2 Attagene cis-factorial SREBP reporter, mRNA; actives raise or lower the signal. Summed up:
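Endogenous SREBP activity read as cis-element-driven reporter transcript in transiently transfected HepG2, 24 h post-dosing; quantified via RT-PCR plus capillary electrophoresis of fluorescent fragments. Gain or loss of signal fitted relative to DMSO baseline.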

Experiment [7] has as its target Signal transducer and activator of transcription 3 (Homo sapiens) (UniProt P40763). Briefly: ATG_STAT3_CIS: Attagene CIS-FACTORIAL HepG2 Assay for human Signal Transducer and Activator of Transcription 3 (STAT3) (AID 2282963). To be noted: HepG2, Attagene cis-factorial STAT3 reporter transcription; actives raise or lower the signal. Summed up: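 Fluorescence intensity of 6-FAM-labelled reporter fragments, separated by capillary electrophoresis after RT-PCR, gave the signal. Cells were HepG2 transfected with cis-element reporter units and treated 24 h; fitting was bidirectional relative to DMSO.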

The nature of experiment [8]: ATG_TA_CIS: Attagene CIS-FACTORIAL HepG2 Assay for human TA Basal Promoter (AID 2282964). To be noted: HepG2 Attagene CIS-factorial TA basal promoter reporter; actives raise or lower the signal. Summed up:
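Transfected HepG2, 24 h compound exposure; RNA → RT-PCR → FAM primer extension → HpaI cut → CE fluorescence. Gain/loss-of-signal fitted against DMSO negative control. Background-control readout.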

A short description of experiment [9]: ATG_TCF_b_cat_CIS: Attagene CIS-FACTORIAL HepG2 Assay for human T-Cell-Factor with beta-catenin (TCF/b-cat) (AID 2282965). To be noted: HepG2 TCF/beta-catenin cis-reporter transcription, actives raise or lower the signal. The gist of the method: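 HepG2, transient MRTU transfection, cis-element-driven reporters (endogenous TFs). 24 h compound exposure. Readout: reporter mRNA by RT-PCR + 6-FAM primer extension, HpaI digest, capillary electrophoresis. Gain/loss fit vs DMSO baseline.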

A short description of experiment [10]: ATG_TAL_CIS: Attagene CIS-FACTORIAL HepG2 Assay for human TAL Basal Promoter (AID 2282966).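 Also: background control endpoint measuring basal TAL promoter reporter mRNA not a specific factor.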 To be noted: HepG2 Attagene cis-factorial TAL promoter reporter; actives raise or lower the signal. The gist of the method:
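Endogenous transcription-factor activity is sensed in HepG2 cells through transfected cis-promoter reporter constructs. After 24 h dosing, reporter transcripts are quantified by RT-PCR and capillary electrophoresis. Gain or loss of signal is fitted relative to DMSO.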

Experiment [11] can be described thus: ATG_TGFb_CIS: Attagene CIS-FACTORIAL HepG2 Assay for human Transforming Growth Factor (TGF) (AID 2282967). To be noted: HepG2 Attagene CIS TGFb reporter, mRNA transcription; actives raise or lower the signal. The gist of the method: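 Readout: fluorescently labeled reporter cDNA fragments resolved by capillary electrophoresis after RT-PCR. Transfected HepG2 cells dosed for 24 h; endogenous TF activity at TGFB1-linked cis element; gain or loss fitted relative to DMSO.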

Experiment [12] can be described thus: ATG_VDRE_CIS: Attagene CIS-FACTORIAL HepG2 Assay for human Vitamin D Receptor Element (VDRE) (AID 2282968). To be noted: HepG2 VDRE cis-reporter transcription, actives raise or lower the signal. The gist of the method: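 Compounds were applied for 24 h to HepG2 cells transfected with promoter-regulated reporter units. Total RNA was reverse-transcribed, and reporter amplicons were fluorescently labelled and sized by capillary electrophoresis.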

Experiment [13] has as its target Estrogen receptor (Homo sapiens) (UniProt P03372). As to the kind of experiment: ATG_ERa_TRANS: Attagene TRANS-FACTORIAL HepG2 Assay for human Estrogen Receptor alpha (ERa) (AID 2282970; active = hit-call score of the fitted dose curve at least 0.9, where 1 is the maximum). To be noted: HepG2 Attagene TRANS ERa GAL4 reporter, mRNA. The gist of the method:
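Transfected HepG2 cells carrying GAL4-UAS-driven reporter units were dosed for 24 hours. Total RNA was reverse-transcribed, reporter sequences PCR-amplified, FAM-labelled, HpaI-digested and resolved by capillary electrophoresis. Increases over DMSO control defined activity.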

Experiment [14] addresses Steroid hormone receptor ERR1 (Homo sapiens) (UniProt P11474). As to the kind of experiment: ATG_ERRa_TRANS: Attagene TRANS-FACTORIAL HepG2 Assay for human Estrogen-Related Receptor alpha (ERRa) (AID 2282971; active = hit-call score of the fitted dose curve at least 0.9, where 1 is the maximum). To be noted: HepG2 Attagene TRANS reporter, ERRa transactivation. The gist of the method: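 HepG2 cells were transiently transfected with multiple GAL4-UAS reporter units, then dosed with compound for 24 h. Total RNA was reverse-transcribed, reporter cDNA PCR-amplified and fluorescently labelled, and fragments resolved by capillary electrophoresis; induction was compared with DMSO.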

A short description of experiment [15]: ATG_M_19_TRANS: Attagene TRANS-FACTORIAL HepG2 Assay for M19 Transcription Factor (Internal Marker) (AID 2282974; active = hit-call score of the fitted dose curve at least 0.9, where 1 is the maximum). To be noted: HepG2 Attagene TRANS-FACTORIAL M19 internal marker reporter. The gist of the method:
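Reporter mRNA induction was measured in transfected HepG2 cells 24 h after dosing. Endpoint fitted upward relative to DMSO and serves as a background control within the multiplexed TRANS panel.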

Experiment [16] concerns the target Nuclear receptor subfamily 1 group I member 3 (Homo sapiens) (UniProt Q14994). Briefly: ATG_CAR_TRANS: Attagene TRANS-FACTORIAL HepG2 Assay for human Constitutive Androstane Receptor (CAR) (AID 2282969; active = hit-call score of the fitted dose curve at least 0.9, where 1 is the maximum;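 also: activators raise reporter mRNA above DMSO so AC50 marks induction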). To be noted: HepG2 Attagene TRANS-FACTORIAL CAR reporter. Summed up: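 Transiently transfected HepG2, multiplex TRANS reporters (CAR-Gal4 chimera driving GAL4-UAS reporter). 24 h dosing. Readout: reporter transcript by RT-PCR + capillary electrophoresis, fluorescence intensity; positive direction vs DMSO.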

Experiment [17] concerns the target X-box-binding protein 1 (Homo sapiens) (UniProt P17861). As to the kind of experiment: ATG_Xbp1_CIS: Attagene CIS-FACTORIAL HepG2 Assay for human X-box Binding Protein 1 (XBP1) (AID 2282972). To be noted: HepG2 XBP1 cis-element reporter, Attagene multiplex; actives raise or lower the signal. The gist of the method: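 Reporter transcripts were quantified by RT-PCR with fluorescent primer extension and capillary electrophoresis after 24 h chemical exposure. Cells: transiently transfected HepG2 carrying cis-regulated reporter constructs; data fitted bidirectionally relative to DMSO.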

Experiment [18] is described as follows: ATG_GAL4_TRANS: Attagene TRANS-FACTORIAL HepG2 Assay for GAL4 (Internal Marker) (AID 2282976; active = hit-call score of the fitted dose curve at least 0.9, where 1 is the maximum). To be noted: HepG2 Attagene TRANS GAL4 internal marker reporter. Summed up:
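Fluorescence from capillary electrophoresis of labelled RT-PCR products quantifies reporter mRNA induction after 24 h dosing of HepG2 cells carrying transfected GAL4-UAS reporter transcription units. Vehicle DMSO serves as baseline.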

Chain of X-box-binding protein 1 (Homo sapiens) (P17861 whole entry, looked up): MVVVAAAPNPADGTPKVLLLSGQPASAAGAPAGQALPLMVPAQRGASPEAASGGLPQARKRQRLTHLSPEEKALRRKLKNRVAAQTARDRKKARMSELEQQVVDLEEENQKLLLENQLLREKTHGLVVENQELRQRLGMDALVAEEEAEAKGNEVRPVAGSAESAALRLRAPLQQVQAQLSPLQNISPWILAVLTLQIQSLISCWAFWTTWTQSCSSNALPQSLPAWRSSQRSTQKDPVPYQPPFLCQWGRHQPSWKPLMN
Chain of Estrogen receptor (Homo sapiens) (P03372 whole entry, looked up, the tested form may be a part): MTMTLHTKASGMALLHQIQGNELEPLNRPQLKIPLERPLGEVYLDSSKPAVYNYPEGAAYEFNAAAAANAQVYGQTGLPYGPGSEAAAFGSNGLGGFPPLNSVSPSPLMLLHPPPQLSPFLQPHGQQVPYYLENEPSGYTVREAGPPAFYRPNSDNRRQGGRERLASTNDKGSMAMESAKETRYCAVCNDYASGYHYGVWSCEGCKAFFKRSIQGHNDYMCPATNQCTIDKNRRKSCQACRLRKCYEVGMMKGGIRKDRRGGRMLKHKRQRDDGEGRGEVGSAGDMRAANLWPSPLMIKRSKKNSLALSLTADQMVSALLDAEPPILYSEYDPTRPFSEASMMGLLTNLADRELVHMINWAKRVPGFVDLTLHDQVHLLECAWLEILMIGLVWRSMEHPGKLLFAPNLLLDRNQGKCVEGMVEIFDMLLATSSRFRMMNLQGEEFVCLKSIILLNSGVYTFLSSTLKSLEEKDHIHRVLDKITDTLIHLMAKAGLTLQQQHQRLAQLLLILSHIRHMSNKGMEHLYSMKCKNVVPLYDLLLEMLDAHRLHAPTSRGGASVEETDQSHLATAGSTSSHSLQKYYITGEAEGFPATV
Chain of Signal transducer and activator of transcription 3 (Homo sapiens) (P40763 whole entry, looked up, the tested form may be a part): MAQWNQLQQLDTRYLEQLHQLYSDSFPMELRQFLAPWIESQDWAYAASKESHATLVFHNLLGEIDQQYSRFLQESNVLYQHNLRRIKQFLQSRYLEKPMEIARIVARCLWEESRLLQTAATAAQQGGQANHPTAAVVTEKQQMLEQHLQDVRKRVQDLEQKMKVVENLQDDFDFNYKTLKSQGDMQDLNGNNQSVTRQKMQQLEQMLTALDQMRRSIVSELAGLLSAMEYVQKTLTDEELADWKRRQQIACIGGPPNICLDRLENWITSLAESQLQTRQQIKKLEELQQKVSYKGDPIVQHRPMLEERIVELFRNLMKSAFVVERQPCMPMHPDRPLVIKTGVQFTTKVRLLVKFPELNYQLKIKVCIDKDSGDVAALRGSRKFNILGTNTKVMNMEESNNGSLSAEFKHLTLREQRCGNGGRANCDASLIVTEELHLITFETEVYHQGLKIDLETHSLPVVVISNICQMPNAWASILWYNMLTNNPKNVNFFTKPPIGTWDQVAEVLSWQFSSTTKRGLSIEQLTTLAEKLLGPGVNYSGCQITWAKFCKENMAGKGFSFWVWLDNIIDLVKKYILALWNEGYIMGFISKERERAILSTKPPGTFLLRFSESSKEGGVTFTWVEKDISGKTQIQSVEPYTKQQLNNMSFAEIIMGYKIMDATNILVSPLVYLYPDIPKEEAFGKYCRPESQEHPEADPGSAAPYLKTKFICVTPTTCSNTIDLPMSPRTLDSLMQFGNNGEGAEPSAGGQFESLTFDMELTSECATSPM
Chain of Nuclear receptor subfamily 1 group I member 3 (Homo sapiens) (Q14994 whole entry, looked up, the tested form may be a part): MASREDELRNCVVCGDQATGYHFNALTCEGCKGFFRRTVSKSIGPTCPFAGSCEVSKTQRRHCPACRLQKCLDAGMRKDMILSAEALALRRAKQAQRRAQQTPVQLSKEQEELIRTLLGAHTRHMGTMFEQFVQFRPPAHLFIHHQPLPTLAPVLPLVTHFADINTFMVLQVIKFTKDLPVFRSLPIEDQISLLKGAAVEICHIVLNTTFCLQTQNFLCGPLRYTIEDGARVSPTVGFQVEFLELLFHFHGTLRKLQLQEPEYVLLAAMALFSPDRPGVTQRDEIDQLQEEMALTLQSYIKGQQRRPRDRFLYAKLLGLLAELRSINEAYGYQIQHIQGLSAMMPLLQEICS
Chain of Transcription factor Sp1 (Homo sapiens) (P08047 whole entry, looked up): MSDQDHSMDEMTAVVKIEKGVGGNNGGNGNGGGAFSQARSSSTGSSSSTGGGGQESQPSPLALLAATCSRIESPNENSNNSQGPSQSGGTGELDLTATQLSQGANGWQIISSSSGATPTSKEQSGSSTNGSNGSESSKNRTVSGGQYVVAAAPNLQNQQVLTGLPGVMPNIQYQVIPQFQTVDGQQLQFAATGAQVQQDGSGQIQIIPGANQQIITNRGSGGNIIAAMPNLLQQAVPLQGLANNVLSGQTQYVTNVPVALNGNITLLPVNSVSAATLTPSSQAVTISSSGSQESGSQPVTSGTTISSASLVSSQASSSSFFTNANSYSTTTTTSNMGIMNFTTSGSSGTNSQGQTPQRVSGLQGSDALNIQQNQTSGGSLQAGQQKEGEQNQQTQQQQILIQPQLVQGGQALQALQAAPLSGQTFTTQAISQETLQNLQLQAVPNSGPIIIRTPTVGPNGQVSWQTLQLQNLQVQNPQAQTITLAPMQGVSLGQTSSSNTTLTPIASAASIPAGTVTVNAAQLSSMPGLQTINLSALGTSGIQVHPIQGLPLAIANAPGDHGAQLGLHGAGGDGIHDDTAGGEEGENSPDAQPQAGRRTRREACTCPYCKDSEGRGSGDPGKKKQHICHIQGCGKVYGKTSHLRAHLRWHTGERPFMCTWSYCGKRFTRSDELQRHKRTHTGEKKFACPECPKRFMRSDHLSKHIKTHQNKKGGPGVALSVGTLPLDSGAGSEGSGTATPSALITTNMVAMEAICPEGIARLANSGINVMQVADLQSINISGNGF
Chain of Steroid hormone receptor ERR1 (Homo sapiens) (P11474 whole entry, looked up, the tested form may be a part): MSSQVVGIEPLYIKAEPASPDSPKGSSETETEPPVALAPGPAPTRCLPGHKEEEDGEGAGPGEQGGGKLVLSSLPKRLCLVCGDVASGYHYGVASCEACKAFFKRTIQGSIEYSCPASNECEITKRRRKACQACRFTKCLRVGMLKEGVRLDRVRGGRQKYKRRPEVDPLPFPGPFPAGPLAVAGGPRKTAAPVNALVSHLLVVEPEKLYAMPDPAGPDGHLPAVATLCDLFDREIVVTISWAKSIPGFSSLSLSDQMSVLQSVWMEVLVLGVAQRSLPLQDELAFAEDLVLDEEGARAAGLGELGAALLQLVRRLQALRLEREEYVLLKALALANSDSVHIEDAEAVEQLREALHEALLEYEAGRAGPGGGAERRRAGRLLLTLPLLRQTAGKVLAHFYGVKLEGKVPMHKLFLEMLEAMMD

With `ClC1=C(Cl)[C@]2(Cl)[C@@H]3[C@H]4C[C@H]([C@@H]5O[C@H]45)[C@@H]3[C@@]1(Cl)C2(Cl)Cl`, the AC50 was 1.58 µM (active) in experiment [1], 4.74 µM (active) in experiment [9] and 2.18 µM (active) in experiment [12]. The compound was classed as inactive in experiment [2], in [3], in experiment [4], in experiment [5], in experiment [6] and in experiment [7]. The result in experiment [8], in experiment [10], in experiment [11], in experiment [13], in [14] and in experiment [15] was inactive.

On to `CCOP(=S)(OCC)SCSC(C)(C)C`, for which the AC50 in [1] is 7.42 µM (active) and 2.05 µM (active); in [6], 100 µM (active) and 73.9 µM (active); in [13], 19.8 µM (active) and 13.2 µM (active). Also, the call in experiment [2], in experiment [4], in experiment [5], in experiment [7], in experiment [8] and in experiment [9] was inactive. Also, the result in experiment [10], in experiment [11], in [12], in experiment [16] and in [15] was inactive.

On to `CN(C)CCO`, for which the AC50 in experiment [1] was 100 µM (active). Besides, the outcome in experiment [1], in experiment [2], in experiment [3], in experiment [4], in experiment [5] and in experiment [6] was inactive. Moreover, the call in experiment [7], in [8], in [9], in experiment [10], in experiment [11] and in [12] was inactive. Moreover, the compound was classed as inactive in experiment [16], in experiment [14], in experiment [17], in experiment [15] and in experiment [18].

Consider `Cc1ccccc1CO[C@@H]1C[C@@]2(C(C)C)CC[C@]1(C)O2`, for which the half-maximal activity concentration (AC50) in [1] was 2.14 µM (active); in experiment [2], 50 µM (active); in experiment [6], 14.7 µM (active); in experiment [12] it was 21.4 µM (active). Further, the compound was called inactive in experiment [3], in experiment [4], in experiment [5], in experiment [7], in [8] and in [9]. For the same compound, the outcome in [10], in experiment [11], in experiment [16] and in experiment [17] was inactive.

As to `ClC(Cl)=C(c1ccc(Cl)cc1)c1ccc(Cl)cc1`, the concentration at half-maximal activity (AC50) was 31.7 µM (active) and 78.5 µM (active) and 27.1 µM (active) in experiment [2]; 66.7 µM (active) in experiment [4]; 95.5 µM (active) [middle of 4 runs] in experiment [5]; 130 µM (active) and 169 µM (active) in experiment [6]; 100 µM (active) in experiment [12]; 12.2 µM (active) and 4.03 µM (active) and 3.46 µM (active) in [13]. In addition, the outcome in experiment [2], in experiment [3], in experiment [4], in experiment [6], in experiment [7] and in experiment [8] was inactive. Further, the compound was classed as inactive in experiment [9], in [10], in experiment [11], in experiment [12], in [16] and in experiment [13]. In experiment [15], the compound was classed as inactive.

With `CO/C=C(/C(=O)OC)c1ccccc1COc1cccc(C(F)(F)F)n1`, the concentration at half-maximal activity (AC50) in [1] was 3.54 µM (active); in experiment [2], 37.3 µM (active); in experiment [3] it was 23 µM (active); in experiment [6], 4.44 µM (active); in experiment [9] it was 26.4 µM (active); in [12] it was 11.9 µM (active). Further, the compound was classed as inactive in experiment [4], in experiment [5], in experiment [7], in experiment [8], in experiment [10] and in experiment [11]. Further, the compound was classed as inactive in experiment [16] and in experiment [15].
